Hit rate of the full screen: of about 300,000 compounds, about 990 (0.33%) were called active. For the sample, actives were picked, then their nearest neighbours and some compounds at random. Unmarked numbers belong to inactive results.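 The calls were made as follows: active = inhibition above the screen mean inhibition plus 3 SD, computed separately per campaign (cut at about 18% in these data); inactive = the rest.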
These compounds were tested on Fam108B (ABHD17B) serine hydrolase [Mus musculus] (assay: mouse Fam108B serine hydrolase inhibitors, primary screen, counter-screen for RBBP9 inhibitor project, biochemical, fluorescence polarization (AID 1947;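 also: inhibitors lower polarization as less probe binds the enzyme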)). Details: recombinant Fam108B, FP-Rh probe fluorescence polarization; at 9.51 µM; active compounds read high.

Compound	inhibition
c1ccc(CSc2nnc(-c3ccco3)c(-c3ccco3)n2)cc1	19.7% (active)
CCC1(c2ccccc2)NC(=O)N(CC(=O)c2ccc3c(c2)OCO3)C1=O (centres undefined)	1.48%
COc1ccc(-c2nc(CS(=O)CC(=O)NCc3ccccn3)c(C)o2)cc1 (centres undefined)	22.4% (active)
COc1ccccc1CN1CCNC(=O)C1CC(=O)N(C)CC1CCOCC1 (centres undefined)	1.34%
C=CCNC(=O)CSc1nc2scc(-c3ccco3)c2c(=O)n1CC=C	-0.48%
COC(C[C@@H](O)C[C@H](O)[C@H](C)OCc1ccccc1)OC	4.92%
Cc1cc(C)c(S(=O)(=O)n2cc(C(C)C(N)C(=O)O)c3ccccc32)c(C)c1 (centres undefined)	-1.29%
Cc1cccc(-c2nc(Nc3ccc(O)cc3)c3ccccc3n2)c1	29.1% (active)
CCCn1c(=O)c2c(C(F)(F)F)cc(-c3cccs3)nc2n(CCC)c1=O	7.34%
CC(=O)Nc1ccc(NC(=O)CC2CCCC2)cc1	3.46%
O=C(CCNC(=O)C1CCN(S(=O)(=O)c2ccccc2)CC1)NC1CC1	-1.2%
COc1cc(Cl)c(C)cc1NC(=O)CSc1nnc(-c2ccco2)n1CC(C)C	0.55%
Fc1cccc(Cl)c1CSc1ccc(-c2ccco2)nn1	-2.56%
CCOc1ccc(S(=O)(=O)Nc2nccs2)cc1	2.3%
O=C(COC(=O)c1cc(=O)[nH]c2ccccc12)Nc1nc(-c2cccc(Br)c2)cs1	-30.4%
O=C(COC(=O)/C=C/c1cn(-c2ccccc2)nc1-c1cccnc1)Nc1ccc(Cl)cc1Cl	-13.2%
c1ccc(C2=Nc3cccc4cccc(c34)N2)cc1	31.5% (active)
CCn1cc(CN2CCCC(CNS(=O)(=O)Cc3ccccc3)C2)cn1 (centres undefined)	-2.99%
O=C(OCC1OC(Oc2ccc(O)cc2)C(O)C(O)C1O)c1ccccc1 (centres undefined)	-4.47%
Oc1ccc(C2Nc3cccc4cccc(c34)N2)cc1	44.7% (active)
O=C(NNC(=O)c1cnccc1C(F)(F)F)c1ccc(Cl)cc1	-3.08%
Cc1ccc(C2C3=C(Nc4[nH]n(-c5ccccc5)c(=O)c42)c2ccccc2C3=O)cc1 (centres undefined)	34.1% (active)
Cc1ccc(NS(=O)(=O)c2ccc(C)c(NC(=O)COc3ccc4ccccc4c3)c2)c(C)c1	-29.8%
COc1ccc(OCC(O)CN(C)C(=O)C(C)Oc2ccccc2)cc1 (centres undefined)	3.54%

Compound	inhibition
COc1ccccc1NS(=O)(=O)c1ccc(C)c(C(=O)NCC(c2ccco2)N(C)C)c1 (centres undefined)	-0.42%
COc1ccccc1-c1nnc(-c2ccc(F)cc2)o1	-1.04%
CCCCCCC(=O)Nc1nc(C)c(-c2csc(Nc3cccc(OC)c3)n2)s1	12.5%
COc1ccc(C)cc1S(=O)(=O)NCCc1ccccc1	1.15%
CCOc1ccc2nc(/N=C/c3nc(-c4ccccc4)oc3O)sc2c1	5.88%
C=CCn1c(SCc2csc(C)n2)nc2scc(-c3ccc(C)o3)c2c1=O	0.24%
COc1ccccc1C1=Nc2cccc3cccc(c23)N1	6.45%
COCCNC(=O)c1ccccc1NS(=O)(=O)c1ccc(C)c([N+](=O)[O-])c1	-2.57%
Fc1ccc(/C=N/Nc2nc(-c3cccnc3)nc3ccccc23)cc1	-5.98%
Cc1[nH]n(C(N)=S)c(=O)c1N=Nc1ccc(Cl)cc1Cl	20.8% (active)
COc1c(F)c(F)c(-c2csc(N)n2)c(F)c1F	2.83%
Cc1nc([N+](=O)[O-])c(NCCCO)n1Cc1ccccc1	1.87%
CCc1ccc2ncc(C(=O)c3ccccc3)c(N3CCOCC3)c2c1	0.71%
Cc1cc(C)cc(OCC(=O)NC(C)c2ccccc2)c1 (centres undefined)	-2.91%
COc1ccc(CC(=O)Nc2nc(-c3ccc(F)c(F)c3)cs2)cc1OC	-7.43%
Oc1ccc(/C=N/Nc2nc(-c3ccccc3F)nc3ccccc23)c(O)c1	41% (active)
O=C(CN(Cc1ccccc1)C(=O)CCC(=O)Nc1ccccn1)NCCc1ccccc1	0.27%
O=C(CNC(=O)c1ccccc1F)c1ccc(Br)cc1	0.62%
CCOc1cnc(-c2c(-c3ccccc3Cl)noc2C)o1	-3.64%
O=C(Nc1ccc2ccccc2c1)Nc1ccc2snnc2c1	-25.9%
COc1ccc(-c2csc(-c3cccs3)n2)cc1OC	3.25%
O=C(Nc1ccc(-c2csc(Nc3cccc(C(F)(F)F)c3)n2)cc1)c1cccc(C(F)(F)F)c1	37.3% (active)
O=C(CCCN1C(=O)/C(=C/c2cccs2)SC1=S)Nc1ccc(O)cc1	-3.39%
Oc1oc(-c2ccccc2Br)nc1/C=N/c1ccccn1	25.5% (active)

Compound	inhibition
COc1cccc(C(=O)N2CCC(n3nccc3NC(=O)C3CCOC3)CC2)c1 (centres undefined)	5.08%
Cc1cc(/C=N/NC(=O)c2cccnc2)c(C)n1CC(C)C	0.13%
Cc1cccc(N=Nc2c(C)[nH]n(-c3ccccc3)c2=O)c1	4.19%
COc1cccc(C2Nc3cccc4cccc(c34)N2)c1	23% (active)
CC(C)N1CCC(N2CCN(Cc3cccnc3)CC2CCO)CC1 (centres undefined)	1.03%
COc1ccc2nc(SCc3ccccc3)nc(C)c2c1	-2.64%
CC(=O)Nc1ccc(NC(=O)CSC2=NS(=O)(=O)c3ccccc3N2)cc1	0.2%
Cc1ccccc1NC(=O)CSC1=NCCN1	-0.3%
COc1ccc(C(=O)CC(=O)C(=O)Nc2cc([N+](=O)[O-])ccc2OC)cc1	2.15%
CC1=NN(C(N)=S)C(=O)C1N=Nc1cc(Cl)ccc1Cl (centres undefined)	1.09%
CCC(C)N(C(=O)COC(=O)c1nc(Cl)ccc1Cl)C1CCS(=O)(=O)C1 (centres undefined)	4.9%
O=C(NC1CC1)c1cccc(Br)c1	-0.72%
COc1cc(NC(=O)COC(=O)c2cnc(C)cn2)c(C)cc1[N+](=O)[O-]	-0.2%
COc1ccc(-c2csc3nc(-c4ccccc4F)oc(=O)c23)cc1OC	21.9% (active)
COc1ccc(NC(=O)CSc2nnc(Cc3ccccc3)c(=O)n2N)cc1	0.31%
Cc1nn(Cc2ccc(F)cc2)c(C)c1NC(=O)c1noc2c1CCc1ccccc1-2	-3.92%
O=C(N/N=C/c1sc(N2CCCCC2)nc1-c1cccs1)c1cccnc1	30.7% (active)
CC(O)c1ccc(OCCN(C)c2ccccn2)cc1 (centres undefined)	8.79%
Cc1ccc(CN(C)Cc2cc(=O)oc3cc(C)c(Cl)cc23)cc1	9.93%
CC(=O)Cn1cnc2c(cnn2-c2ccccc2)c1=O	4.35%
CCC(C)[C@H]1COCCS(=O)(=O)N1Cc1ccc(C)cc1 (some centres undefined)	-0.44%
COC(=O)c1ccc(CNC(=O)c2ccc3oc(C(C)C)nc3c2)cc1	-1.84%
Cc1cccc2cc3c(N)c(C(=O)N4CCCc5ccccc54)sc3nc12	18.9% (active)
COc1ccc(NS(=O)(=O)c2cc(NC(=O)CC(=O)c3ccc([N+](=O)[O-])cc3)ccc2C)cc1	18.6% (active)

Compound	inhibition
CCOc1ccc(NC(=O)COc2ccc(S(=O)(=O)N3CCCC3)cc2)cc1	-2.57%
O=Cc1c(NCCCN2CCCC2=O)c2ccccc2[nH]c1=O	0.62%
CCOC(=O)c1c(CC(C)C)csc1/N=C/C1=C(O)CCCC1=O	-3.29%
COc1cc(OC)cc(C(=O)NCCSCc2ccc(Cl)cc2)c1	-2.49%
N#CCC(=O)N/N=C/c1cn(Cc2ccc3ccccc3c2)c2ccccc12	-6.56%
O=C(NN=C1CCC(=NNC(=O)c2cccnc2)CC1)c1cccnc1	-0.8%
CCC(=O)Nc1cccc(C2=NOC3(C2)C[C@@H](C(N)=O)N(C(=O)c2cc([N+](=O)[O-])cc([N+](=O)[O-])c2C)C3)c1 (some centres undefined)	3.54%
CC(=O)Nc1cccc(-c2csc(Nc3cccc(C)n3)n2)c1	5.89%
NS(=O)(=O)c1ccc(CCNC(=O)c2nc(CS(=O)(=O)c3ccc(Cl)cc3)no2)cc1	1.62%
CCOC(=O)c1sc(=NC(=O)/C=C/c2cccs2)n(C)c1C	-2.21%
O=C(CCC(=O)n1ncc2ccccc21)NCc1ccccc1Cl	0.79%
CC(=O)Nc1nc(C)c(-c2csc(Nc3ccc(S(N)(=O)=O)cc3)n2)s1	-0.24%
CC(N=Cc1nc(-c2ccccc2)oc1O)c1ccccc1 (centres undefined)	4.55%
S=C(Nc1ccc2c(c1)OCO2)N1CCCC1	-2.94%
CN1/C(=C\C=C2\N=C(c3ccc(F)cc3)OC2=O)C(C)(C)c2ccccc21	-7.15%
O=C(O)CCN=C1CCc2ccccc2N1	9.07%
COc1cccc(-c2nc(CS(=O)CC(=O)NCc3ccc(F)cc3)c(C)o2)c1 (centres undefined)	1.48%
Cc1ccccc1N1CC(C(=O)Nc2nnc(SCCC3OCCO3)s2)CC1=O (centres undefined)	5.32%
O=C(COC(=O)CCCNC(=O)c1ccc(Cl)cc1)Nc1cc(Cl)ccc1Cl	4.35%
Cn1c(=O)c2c(ncn2CC(COCc2ccccc2Cl)OCc2ccccc2Cl)n(C)c1=O (centres undefined)	2.8%
Cc1ccc(-c2nc3c(cnn3-c3ccccc3)c(=O)o2)cc1	22.6% (active)
CC(=O)Nc1cccc(Nc2nc(-c3cccs3)nc3ccccc23)c1	-19.2%

— PubChem BioAssay AID1947 (The Scripps Research Institute Molecular Screening Center, 2009)
